# Measurements: PubChem BioAssay AID1220 (Sanford-Burnham Center for Chemical Genomics, 2008)
# In all, about 190,000 compounds went through this assay and about 1,300 (0.68%) were called active. The sample holds actives, similar compounds and a random draw of the others, so the mix is not that of the screen. Rule as the data show it: active = inhibition above about 50%; inactive = the rest.
# Target: Mannose-6-phosphate isomerase (Homo sapiens) (UniProt P34949)
# Test: human PMI inhibitors, high substrate, primary screen, biochemical, fluorescence intensity, high mannose 6-phosphate (AID 1220)
# Details: recombinant PMI enzyme, coupled fluorescence intensity; at 20 µM; hits give high values
# Mannose-6-phosphate isomerase (Homo sapiens), sequence (P34949 whole entry, looked up): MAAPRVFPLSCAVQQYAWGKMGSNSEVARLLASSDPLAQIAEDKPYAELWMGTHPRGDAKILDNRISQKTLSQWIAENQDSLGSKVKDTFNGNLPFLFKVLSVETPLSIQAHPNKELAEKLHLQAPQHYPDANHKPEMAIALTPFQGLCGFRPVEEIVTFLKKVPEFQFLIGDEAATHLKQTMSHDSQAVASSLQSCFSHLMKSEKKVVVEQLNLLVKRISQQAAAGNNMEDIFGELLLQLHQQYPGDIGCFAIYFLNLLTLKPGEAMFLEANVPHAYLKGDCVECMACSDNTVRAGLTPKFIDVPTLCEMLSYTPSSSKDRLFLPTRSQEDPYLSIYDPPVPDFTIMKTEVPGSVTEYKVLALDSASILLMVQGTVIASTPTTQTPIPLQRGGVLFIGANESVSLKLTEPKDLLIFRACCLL
row,Structure (SMILES),inhibition
1,Cc1ccc(S(=O)(=O)N2CCCCC2)cc1NC(=O)COC(=O)C1CC2C=CC1C2 (stereo not given),11% (inactive)
2,O=C1CN(C(=O)COC(=O)c2cccc(OCc3ccccc3)c2)c2ccccc2N1,20.2% (inactive)
3,O=C(Nc1ccc2nsnc2c1)N1CCCCCC1,21.5% (inactive)
4,CCCCNc1nc(CC)c2c(c1C#N)CCCC2,-5.9% (inactive)
5,COc1ccc2nc(NC(=O)Nc3cccc4ccccc34)sc2c1,58.6% (active)
6,C=C1C(=O)[C@@]23[C@H](O)C[C@@H]4C(C)(C)CC[C@H](O)[C@]4(C)[C@@H]2C[C@H](O)[C@@H]1[C@H]3O,52.3% (active)
7,O=C(Nc1ccccc1)C1=C[C@@H](c2ccc(C(F)(F)F)cc2)C[C@@H](OCc2ccc(CO)cc2)O1,18% (inactive)
8,CC(=O)Nc1ccc(S(=O)(=O)Nc2c(C)n(C)n(-c3ccccc3)c2=O)cc1,4.8% (inactive)
9,COc1cc2c(cc1OC)-c1cc3ccc4c(c3c[n+]1CC2)OCO4,53.6% (active)
10,COc1cc(OC)c(NC(=O)CC(C)=O)cc1Cl,26.6% (inactive)
11,CC(C)CCN1CCN(C2CCN(c3ccccc3)CC2)CC1CCO (stereo not given),7% (inactive)
12,CC1(C)CC(=O)C2=C(C1)OC(N)=C(C#N)C21CCN(C(=O)OCc2ccccc2)CC1,4.4% (inactive)
13,CC1(C)C(=O)NCCN1C(=O)CCCC(=O)O,2.6% (inactive)
14,CC1CCCCN1CCNC(=O)Cn1nc(-c2ccccc2)ccc1=O (stereo not given),-4.4% (inactive)
15,O=C(O)C1C2CCC(O2)C1C(=O)Nc1cccc(F)c1 (stereo not given),-3.7% (inactive)
16,CCC(=O)NC(c1cccs1)c1ccc2cccnc2c1O (stereo not given),49.8% (inactive)
17,O=C(CSc1n[nH]c(-c2cccs2)n1)NCc1cccs1,0.2% (inactive)
18,Cc1ccc(S(=O)(=O)n2cnc3ccccc32)c(C)c1,81.3% (active)
19,Oc1c(C(Nc2nccs2)c2ccc(C(F)(F)F)cc2)ccc2cccnc12 (stereo not given),24.5% (inactive)
20,Nc1ccc2nc(C(F)(F)F)[nH]c2c1,37% (inactive)
21,O=C(N/N=C\c1ccc(-c2ccccc2[N+](=O)[O-])o1)C1COc2ccccc2O1 (stereo not given),55.3% (active)
22,Nc1ccc(N2CCCCC2)cc1N1CCCCC1,46.4% (inactive)
23,O=C(NC(=S)Nc1cccc2ncccc12)c1ccco1,7.2% (inactive)
24,N#CC1=C(N)OC2=C(C(=O)CCC2)C1c1ccsc1 (stereo not given),-1.2% (inactive)
25,CCOc1cc(-c2cc(N)n[nH]2)cc(OCC)c1OCC,61.2% (active)

row,Structure (SMILES),inhibition
1,COc1ccc(N2CCN(C(=O)COc3ccc4ccccc4c3)CC2)cc1,6.1% (inactive)
2,N#C/C(=C1/CCCCCN1)c1nnc2n1CCCCC2,-3.4% (inactive)
3,O=C(C/C=N/OCc1ccc(Cl)cc1)c1cnc(-c2ccccc2)s1,13.5% (inactive)
4,CN(C)c1c([N+](=O)[O-])cc2[nH]c(=O)[nH]c2c1[N+](=O)[O-],9.6% (inactive)
5,CN(C)S(=O)(=O)c1ccc(C(=O)Nc2cc(=O)n(C)c(=O)n2C)cc1,3.9% (inactive)
6,Cc1ccc(/C=C/C(=O)Nc2ccc(N(C)C)cc2)o1,27.9% (inactive)
7,CC/C(CC(=O)C(F)(F)F)=N\NC(=O)/C(C#N)=C/N(C)C,-0.8% (inactive)
8,COc1cc2c(cc1OC)CN(C1CC(=O)N(c3c(C)cccc3C)C1=O)CC2 (stereo not given),2.1% (inactive)
9,CCc1nc(N2CCOCC2)c(C#N)c2c1CCCC2,4.2% (inactive)
10,CCc1ccccc1NC(=O)c1cccc(Oc2ccc([N+](=O)[O-])cc2Cl)c1,6.1% (inactive)
11,O=C(NCCCN1CCOCC1)C(Sc1ccccc1)c1ccccc1 (stereo not given),9.2% (inactive)
12,CN(C)S(=O)(=O)c1cccc(-c2cn3ccccc3n2)c1,-10.7% (inactive)
13,COc1ccc2c(c1)C(C1C(=O)CCCC1=O)c1ccccc1O2 (stereo not given),2.9% (inactive)
14,CCC1CCCCN1C(=S)Nc1cccc(S(=O)(=O)N(C)C)c1 (stereo not given),-6.4% (inactive)
15,O=C(N/N=C/c1coc2ccccc2c1=O)c1cn(-c2ccccc2)nc1-c1ccc(F)cc1,-12.2% (inactive)
16,O=c1[nH]ccc2c([N+](=O)[O-])cccc12,55.2% (active)
17,Cc1c(N=C2C(=O)Nc3ccccc32)c(=O)n(-c2ccccc2)n1C,14.2% (inactive)
18,O=C(Nc1cc(N2CCOCC2)ncn1)NC1(C(F)(F)F)Oc2ccccc2O1,7.9% (inactive)
19,CCOC(=O)c1ccc(N/C=C2/CCCC(C)C2=O)cc1 (stereo not given),8.1% (inactive)
20,CCn1c(CN2CCN(C(=O)c3ccco3)CC2)nc2c1c(=O)n(C)c(=O)n2C,-1% (inactive)
21,COc1ccc(NC(=O)c2cc(S(=O)(=O)N3CCCCC3)ccc2N2CCCCC2)cn1,55.3% (active)
22,CCOC(=O)c1c(C)[n+]([O-])c2ccc3c(non3O)c12,10.7% (inactive)
23,COc1ccc(CC(=O)Nc2ccc(OC)c(NC(=O)c3ccco3)c2)cc1,11.2% (inactive)
24,O=C(Oc1cccc(O)c1)C1CCCCC1,13% (inactive)
25,CN(C)N1C(N)=C(C#N)C(c2cccnc2)C2=C1CC(C)(C)CC2=O (stereo not given),8.6% (inactive)
